Measured values from PubChem BioAssay (NCATS).
“And” between values parts separate entries of the source, which are not always exact repeats. Identical values can stand only once. Results filed as inconclusive are left out. The source made the active and inactive calls. Unless noted, the rule behind the calls is not given here.

Key:
[1] = qHTS profiling for inhibitors of Plasmodium falciparum (3D7) proliferation (AID 743322);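 note: infected erythrocytes exposed to compound for 72 h before lysis; 100% = DMSO vehicle wells and 0% = 0.29 µM artemisinin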; details: P. falciparum 3D7 proliferation; at 28.7 µM (top of the series)
Procedure, shortened: (§1)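 Parasite DNA was quantified by SYBR Green I fluorescence (ex 485, em 535 nm) after overnight lysis in saponin/Triton buffer at room temperature. Cultures at 0.3% parasitemia and 2.5% hematocrit were first exposed to compound for 72 h at 37 C; signals were normalised to artemisinin (0.29 uM) and vehicle wells.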

[2] = qHTS profiling for inhibitors of Plasmodium falciparum (DD2) proliferation (AID 743323); details: lower = more inhibition; at 28.7 µM (top of the series)
Procedure, shortened: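 1536-well qHTS; infected RBCs 0.3% parasitemia/2.5% Hct final; cpd 72 h 37 C 5% CO2; lysis buffer + SYBR Green I, o/n RT dark; FI 485/535; norm. to 0.29 uM artemisinin and DMSO, plate-stack corrected.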

[3] = qHTS profiling of the MIPE4 collection as inhibitors of Plasmodium falciparum (3D7) proliferation (AID 743344);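 note: scaled between DMSO vehicle wells and 0.29 µM artemisinin as full inhibition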; details: P. falciparum 3D7 in erythrocytes, SYBR Green DNA fluorescence, 72 h; at 28.5 µM (top of the series) unless noted
Procedure, shortened: as §1

[4] = qHTS profiling of the MIPE4 collection as inhibitors of Plasmodium falciparum (DD2) proliferation (AID 743345); details: P. falciparum Dd2 in erythrocytes, SYBR Green DNA, 72 h; at 28.5 µM (top of the series) unless noted
Procedure, shortened: as §1

[5] = qHTS profiling of the MIPE4 collection as inhibitors of Plasmodium falciparum (DD2) proliferation (Rep 2) (AID 743346); details: P. falciparum Dd2 in erythrocytes, SYBR Green DNA, 72 h; at 28.5 µM (top of the series) unless noted
Procedure, shortened: as §1

[6] = qHTS profiling of the MIPE4 collection as inhibitors of Plasmodium falciparum (HB3) proliferation (AID 743347);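 note: plate controls were DMSO vehicle wells for no effect and artemisinin wells for full effect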; details: P. falciparum HB3 in erythrocytes, SYBR Green DNA, 72 h; at 28.5 µM (top of the series) unless noted
Procedure, shortened: as §1

[7] = High-throughput drug toxicity screening in the BPDCN cell line Cal-1 (AID 1224825); details: Cal-1 BPDCN cell viability, qHTS; at 45.8 µM (top of the series) unless noted
Procedure, shortened: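 CellTiter-Glo luminescence after 48 h compound exposure; percent activity scaled with DMSO as 100% and bortezomib (9.2 uM final) as 0%. Cal-1 cells seeded at 500/well in RPMI, 10% FBS, no phenol red.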

[8] = qHTS assay for cell viability of the p53RE-bla HCT-116 cell line (AID 743292; active = well fitted curve in the direction sought with a large enough effect; an effect the other way counts as inactive or inconclusive; note: % is set by controls: 0 for no effect and ±100 for the full control effect; nearly all actives have a fitted effect of over 55% in size)
Procedure, shortened: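 CellSensor p53RE-bla HCT-116 cells, 4,000/well, preincubated 5 h at 37 C, then exposed to compounds in DMSO for 16 h at 37 C. Viability read as CellTiter-Glo luminescence (intracellular ATP) after 30 min at room temperature.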

[9] = qHTS profiling for inhibitors of Plasmodium falciparum (HB3) proliferation (AID 743324; active = well fitted curve in the direction sought with a large enough effect; an effect the other way counts as inactive or inconclusive;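 note: 100% = DMSO vehicle wells and 0% = artemisinin-treated control wells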); details: Plasmodium falciparum HB3 blood-stage proliferation; at 28.7 µM (top of the series)
Procedure, shortened: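 SYBR Green fluorescence (485 ex/535 em) of lysed cultures, incubated overnight at room temperature in the dark, quantifies parasite DNA. Infected erythrocytes at 0.3% parasitemia and 2.5% hematocrit were exposed 72 h; values normalized to DMSO and 0.29 uM artemisinin controls.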

SMILES | remaining parasite growth % (stronger effect = lower value) [1] | activity, percent of control [2] | parasite growth, % of DMSO control [3] | parasite growth remaining, % of DMSO control (lower = more inhibition) [4] | parasite growth, % of control (lower = inhibition) [5] | growth, % of control [6] [%] | viability (% of control) [7] | Potency [8] | remaining proliferation (% of control), lower = more inhibition [9]
COc1cc2nc(N3CCCN(C)CC3)nc(NC3CCN(Cc4ccccc4)CC3)c2cc1OC | 0.848% | 0.575% | 4.4% | 6.59% | 7.33% | 8.7 | 4.13% | – | –
NC1(c2ccc(-c3nc4ccn5c(=O)[nH]nc5c4cc3-c3ccccc3)cc2)CCC1 | 36.9% and -1.39% | 14.1% and -0.386% | – | 17.9% | 7.57% | 8.07 | – | – | –
CCC(C)(C)c1ccc(CC(C)CN2C[C@@H](C)O[C@@H](C)C2)cc1 (stereo not given in full) | – | – | 17.4% | 82.2% | 39% | – | – | – | –
CC(C)Cn1cnc2c(N)nc3ccccc3c21 | – | – | 43.4% | 74.5% | 32.3% | – | 3.23% | – | –
O=P(O)(O)C(O)(Cc1cccnc1)P(=O)(O)O | – | – | 71.4% | 99.5% | 80.5% | 100 | 125% | – | –
O=S(=O)(O)CCS | – | – | – | 108% | 78.8% | – | 32.1% | – | –
C[C@@H](CN1CC(=O)NC(=O)C1)N1CC(=O)NC(=O)C1 | – | – | 74.5% | 88.1% | 105% | 65.5 | 14.7% | – | –
CCCCc1oc2ccc(NS(C)(=O)=O)cc2c1C(=O)c1ccc(OCCCN(CCCC)CCCC)cc1 | – | – | – | 6.73% | 18.2% | 7.93 | 4.81% | – | –
CC(=O)Oc1ccccc1C(=O)Nc1ncc([N+](=O)[O-])s1 | – | – | 4.65% [at 57.5 µM] | 8.2% [at 57.5 µM] | 7.18% [at 57.5 µM] | – | 38.5% [at 92.2 µM] | – | –
CCCOc1ccc(C(=O)OCCN(CC)CC)cc1N | – | – | 100% | 88.7% | 111% | – | – | – | –
Cc1nnc(NS(=O)(=O)c2ccc(N)cc2)s1 | – | – | 22.2% | 17.6% | 8.26% | 38.9 | – | inactive | –
CNC(=O)c1cc(Oc2ccc(NC(=O)Nc3ccc(Cl)c(C(F)(F)F)c3)cc2)ccn1 | 31.5% and 9.84% | 29.9% and 20% | – | 14% | 33% | 12.2 | – | – | 3.29% and 1.23%
OCc1ccc(-c2nn(Cc3ccccc3)c3ccccc23)o1 | – | – | – | 85% | 73.7% | 21.8 | 104% | – | –
NC(=O)c1ccc2[nH]ccc2c1 | – | – | 98% | 90.8% | 122% | 57.5 | 90.6% | – | –
NCCCC(O)(P(=O)(O)O)P(=O)(O)O | – | – | – | 107% | 114% | 117 | 97.8% | – | –
CC(C)C1CCC(C(=O)N[C@H](Cc2ccccc2)C(=O)O)CC1 (stereo not given in full) | – | – | – | 118% | 109% | 85.4 | 99.1% | – | –
CNNCc1ccc(C(=O)NC(C)C)cc1 | – | – | 72.9% | 93.3% | 68.8% | 68.9 | 78.4% | – | –
CNS(=O)(=O)Cc1ccc2[nH]cc(CCN(C)C)c2c1 | – | – | 64.4% | 70.9% | 75.7% | 17.2 | 117% | – | –
S=P(N1CC1)(N1CC1)N1CC1 | – | – | 11.7% | 24.7% | 15.4% | 3.94 | – | inactive | –
Cc1ccc(S(=O)(=O)N[C@@H](Cc2ccccc2)C(=O)CCl)cc1 | – | – | 90.3% | 91.3% | 79.2% | 84.3 | 3.45% | – | –
CC(C)NCC(O)c1ccc(NS(C)(=O)=O)cc1 (stereo not given) | – | – | 44.4% | 94.6% | 30.5% | 52.5 | 120% | – | –
CCc1cc(C(N)=S)ccn1 | – | – | – | 10.5% | 6.58% | – | 95.1% | inactive | –
CCOc1cc(N)c(Cl)cc1C(=O)NCC1CN(Cc2ccc(F)cc2)CCO1 (stereo not given) | – | – | 105% | 101% | 178% | – | 98.6% | – | –
CC(C)OC(=O)C(C(=O)OC(C)C)=C1SC=CS1 | – | – | 89% | 117% | 72.6% | 91.6 | 94.2% | – | –
COc1ccc2cc3[n+](cc2c1OC)CCc1cc2c(cc1-3)OCO2 | – | – | 5.45% | 6.26% | 13.4% | 4.47 | 7.43% | inactive | –
COc1cccc(N(C)C(=S)Oc2ccc3c(c2)CCCC3)n1 | – | – | 47.9% | 82.7% | 34.5% | 24.4 | 76.1% | – | –
CCn1cc(C(=O)O)c(=O)c2cc(F)c(N3CCNCC3)nc21 | – | – | 35.6% | 56.4% | 53.9% | 56.4 | 114% | – | –
N=C(N)c1ccc(OCCCCCOc2ccc(C(=N)N)cc2)cc1 | – | – | 5.02% | 6.09% | 15.7% | – | 39.6% | inactive | –
